This is part of a sample that, as a whole, favours compounds with a hit. Of some 83,000 tested, about 20% had one in any assay.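 48-hour exposure, single concentration, 96-well plates; percent growth endpoint where 0 means no net growth. Active: below 10.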 Values without a mark were called inactive. The source made the active and inactive calls.
Experiments:
Assay in all cases: NCI-60 one-dose screen, 48 h (100 = growth as untreated, 0 = no growth, -100 = all killed)
Conditions in all cases: 10 µM unless noted
K-562 leukemia = tested on: K-562 leukemia
MALME-3M melanoma = tested on: MALME-3M melanoma
MDA-MB-231 breast = tested on: MDA-MB-231 breast
RXF 393 renal = tested on: RXF 393 renal
SF-268 CNS = tested on: SF-268 CNS
SF-295 CNS = tested on: SF-295 CNS
SF-539 CNS = tested on: SF-539 CNS
UACC-257 melanoma = tested on: UACC-257 melanoma
M14 melanoma = tested on: M14 melanoma
HCT-15 colon = tested on: HCT-15 colon
HT29 colon = tested on: HT29 colon
SNB-75 CNS = tested on: SNB-75 CNS
SNB-19 CNS = tested on: SNB-19 CNS
U251 CNS = tested on: U251 CNS
PC-3 prostate = tested on: PC-3 prostate
SK-MEL-5 melanoma = tested on: SK-MEL-5 melanoma
UACC-62 melanoma = tested on: UACC-62 melanoma
SK-MEL-28 melanoma = tested on: SK-MEL-28 melanoma
SK-MEL-2 melanoma = tested on: SK-MEL-2 melanoma
LOX IMVI melanoma = tested on: LOX IMVI melanoma

SMILES | growth (K-562 leukemia) | growth (MALME-3M melanoma) | growth (MDA-MB-231 breast) | growth (RXF 393 renal) | growth (SF-268 CNS) | growth (SF-295 CNS) | growth (SF-539 CNS) | growth (UACC-257 melanoma) | growth (M14 melanoma) | growth (HCT-15 colon) | growth (HT29 colon) | growth (SNB-75 CNS) | growth (SNB-19 CNS) | growth (U251 CNS) | growth (PC-3 prostate) | growth (SK-MEL-5 melanoma) | growth (UACC-62 melanoma) | growth (SK-MEL-28 melanoma) | growth (SK-MEL-2 melanoma) | growth (LOX IMVI melanoma)
Cc1cc2nc3c4cc(Cl)ccc4n(CC(=S)NCCN(C)C)c3nc2cc1C | -43.6% (active) | -49.2% (active) | -71.8% (active) | -67.8% (active) | 26.8% | -50.4% (active) | -94.3% (active) | -17.2% (active) | -90.1% (active) | -76.3% (active) | -32% (active) | -19.1% (active) | 4.89% (active) | -54.8% (active) | -30.1% (active) | -10.3% (active) | -67.1% (active) | -91.3% (active) | 70.7% | 
CC(=NNc1ncnc2ccccc12)c1ccc(S(C)(=O)=O)cc1 | 96.9% | 98.3% | 93% | 114% | 108% | 97.1% | 97.6% | 108% | 92.5% | 96.5% | 112% | 103% | 97.6% | 117% | 87.9% | 101% | 96.1% | 113% | 112% | 
Clc1ccc2oc3c(NCCCN4CCOCC4)c4ccccc4nc3c2c1 | 1.61% (active) | 24.1% | 25.2% | 13.9% | 38.1% | 17.4% | 19.9% | 50.5% | 31.8% | 3.77% (active) | 14% | 24.7% | 35.9% | 23% | 40.7% |  | 40% | 36.9% |  | -53.1% (active)
Nc1c(C(=O)c2ccc(Br)cc2)oc2nc(-c3cnccn3)cc(-c3cccs3)c12 | 92.7% | 102% | 101% | 96.6% | 104% | 99.6% | 98.8% | 103% | 98.9% | 97.7% | 111% | 98.3% | 97.1% | 92.1% | 96.3% | 98% | 93.7% | 107% | 113% | 
CCOC(=O)c1c(Nc2ccccc2)nn2c(N)c(C#N)c(-c3ccc(Cl)cc3)nc12 | 69.1% | 85% | 69.9% | 64.6% | 61.1% | 26.8% | 64.3% | 95.8% | 81.2% | 76% | 73.1% | -11.2% (active) | 89.8% | 44.6% | 40.9% |  | 70% | 78.5% | 87% | 49.3%
COC(=O)C1CCCN(S(=O)(=O)/N=C2\NC(=O)NC2=C(Cl)Cl)C1 (configuration not stated) | 10.9% | 104% | 102% | 121% | 106% | 104% | 105% | 106% | 99.3% | 80.7% | 116% | 125% | 94.6% | 95.3% | 101% | 101% | 94% | 105% | 106% | 
CCCC(=O)NC(c1cccnc1)c1cc(C)c2cccnc2c1O (configuration not stated) | 22.6% | 53.1% | 35.5% | 81.9% | 42.1% | 32.3% | 23.3% | 20.9% | 27.5% | 24.2% | 21.5% | 77.5% | 61.4% | 41.3% | 56.9% |  | 28.4% | 42.5% |  | 40.2%
Cc1cc(C(NC(=O)CCCCCNc2cccc3c2C(=O)N(C2CCC(=O)NC2=O)C3=O)c2cccnc2)c(O)c2ncccc12 (configuration not stated) | 17.8% | -14.3% (active) | -11.5% (active) | 17.2% | 23.6% | 6.66% (active) | 21.5% | 26.2% | -5.27% (active) | 19% | 20.5% | 8.96% (active) | 21.7% | 30.7% | 6.73% (active) | -58.7% (active) | 18.5% | 25.2% | -16.9% (active) | 
N#Cc1c(-c2ccc(Cl)cc2)nc(SCc2ccccc2)nc1N1CCNCC1 | 0.363% (active) | 84.4% | 44.2% | 74.4% | 74.2% | 94.3% | 75.6% | 97.3% | 82.1% | 13.2% | -47.6% (active) | 69.5% | 69.8% | -65.6% (active) | 59.2% |  | 89.8% | 108% | 112% | -71.5% (active)
CCN1C(=S)N(CC)C2C1N=C(SC)N2/N=C/C=C/c1ccccc1[N+](=O)[O-] (configuration not stated) | 68.1% | 93.8% | 89.7% | 115% | 88.5% | 90.4% | 81.1% | 109% | 108% | 79.2% | 93.5% | 82.2% | 103% | 96.5% | 85% |  | 85.1% | 105% | 123% | 116%
COC(=O)C(C)NS(=O)(=O)/N=C1\NC(=O)NC1=C(Cl)Cl (configuration not stated) | 104% | 99% | 106% | 124% | 98.2% | 103% | 95.7% | 99.7% | 94.7% | 102% | 115% | 98.8% | 100% | 106% | 92.9% | 99.1% | 91.9% | 99.4% | 110% | 
CCCC(=O)NC(c1ccc2c(c1)OC(F)(F)O2)c1cc(C)c2cccnc2c1O (configuration not stated) | 15.9% | 14.4% | 34.8% | 55.4% | 18.7% | 20.9% | 8.69% (active) | 3.17% (active) | -11.5% (active) | 39.3% | 32.3% | 40.4% | 22.5% | 14.8% | 36.6% |  | -16.7% (active) | 17.1% | 40.2% | 21.1%
N#Cc1nc(-c2ccccc2)oc1N1CCC(CO)C1 (configuration not stated) | 114% | 94.3% | 101% | 100% | 97.7% | 105% | 93.9% | 105% | 106% | 104% | 107% | 89% | 93.3% | 105% | 107% | 106% | 89.4% | 103% | 127% | 
CC(C)(C)OC(=O)N1C(=O)c2c(c3c4ccccc4[nH]c3c3ccc4ccccc4c23)C1=O | 42.2% | 48.1% | 66.8% | 59% | 63.3% | 50.2% | 62.1% | 77.2% | 37.3% | 51.6% | 51.6% | 79.5% | 97.2% | 58.8% | 42.8% |  | 60.3% | 63.2% | 42.7% | 57.5%
COc1cc(/C=C/C(=O)c2ccc(F)cc2)ccc1Oc1nc(NCCO)nc(N2CCOCC2)n1 | 6.99% (active) | 78.8% | 86.7% | 108% | 81% | 93.2% | 88.2% | 98.3% | 84% | 39.2% | 53.5% | 92.2% | 69.4% | 44.1% | 70.8% | 82.1% | 57.2% | 91.3% | 93.9% | 
C#Cc1nc(C2=C(C)/C(=N/OCc3ccccc3)CC2)cs1 | 75.5% | -44% (active) | -39.2% (active) | 33.6% | 0.651% (active) | -84% (active) | -86.5% (active) | 84.4% | 75.4% | 53.4% | 67% | -88.4% (active) | 72.8% | 37.6% | 82.3% | 85.7% | 62.5% | 94.6% | 98.7% | 
